TDP1 cell noCPT: qHTS for Inhibitors of human tyrosyl-DNA phosphodiesterase 1 (TDP1): qHTS in cells in absence of CPT. DT40 Tdp1-/- hTDP1 cells, no CPT, ATP luminescence, 48 h. Potency, µM (doses to about 46.2 µM), most hits filed as inhibitors. actives 15% (n = 420,000); note: nearly all actives have a fitted effect of over 55% in size
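Seeded 400 DT40-hTDP1 cells/well (vehicle DMSO, no 20 nM CPT); pinned compounds; ≥48 hr at 37 °C; CellTiter-Glo luminescence as viability measure.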
GCN5L2 inh: qHTS Assay for Inhibitors of GCN5L2; Histone acetyltransferase KAT2A (Homo sapiens), Q92830; AID 504327, 2011; actives 0.21% (n = 390,000); GCN5L2 HAT assay, ThioGlo1 CoA-SH fluorescence; Potency, µM (doses to about 58.9 µM), actives largely listed as inhibitors
Target sequence (Q92830 whole entry, looked up): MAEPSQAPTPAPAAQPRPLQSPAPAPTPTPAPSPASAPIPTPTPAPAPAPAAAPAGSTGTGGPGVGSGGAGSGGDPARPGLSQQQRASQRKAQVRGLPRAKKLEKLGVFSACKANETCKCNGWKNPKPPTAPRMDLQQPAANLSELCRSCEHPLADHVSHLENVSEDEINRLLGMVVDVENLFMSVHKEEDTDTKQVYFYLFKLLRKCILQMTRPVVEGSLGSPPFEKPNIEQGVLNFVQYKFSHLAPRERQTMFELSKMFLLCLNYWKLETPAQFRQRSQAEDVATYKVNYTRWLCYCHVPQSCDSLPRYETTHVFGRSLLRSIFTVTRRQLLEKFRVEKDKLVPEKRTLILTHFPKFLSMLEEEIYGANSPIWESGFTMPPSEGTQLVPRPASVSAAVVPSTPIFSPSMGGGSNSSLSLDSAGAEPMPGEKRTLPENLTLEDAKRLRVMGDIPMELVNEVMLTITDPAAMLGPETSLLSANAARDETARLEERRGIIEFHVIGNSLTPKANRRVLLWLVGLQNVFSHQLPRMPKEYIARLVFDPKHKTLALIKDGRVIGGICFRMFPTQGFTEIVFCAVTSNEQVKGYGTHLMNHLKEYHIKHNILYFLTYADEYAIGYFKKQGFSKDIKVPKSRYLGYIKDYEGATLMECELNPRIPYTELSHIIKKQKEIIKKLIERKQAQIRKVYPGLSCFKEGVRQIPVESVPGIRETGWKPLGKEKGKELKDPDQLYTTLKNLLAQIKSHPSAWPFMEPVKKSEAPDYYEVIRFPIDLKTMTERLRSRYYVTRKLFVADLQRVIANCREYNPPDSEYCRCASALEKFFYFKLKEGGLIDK
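qHTS, 1536-well. 20nM enzyme, pH 7.5 HEPES/EDTA/Tween-20 buffer; 15 min compound preinc., RT. Start: 75uM H3(1-25), 70uM AcCoA, 50uM ThioGlo1. Read Ex340/Em540 at t=0 (autofluorescence flag) and t=20 min.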
VDR inhibitor: Inhibitors of the vitamin D receptor (VDR): qHTS | AID 504847, 2011 | actives 0.93% (n = 400,000) | VDR-SRC2-3 peptide fluorescence polarization, 2 h | Vitamin D3 receptor (Homo sapiens), P11473 | Potency, µM, hits mostly inhibitors
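VDR–SRC2-3 interaction, FP format. Cmpds 23 nl via pintool, brief spin, 2 h ambient incubation.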
PLK1 PBD block: qHTS for Inhibitors of PLK1-PDB (polo-like kinase 1 - polo-box domain): Primary Screen | Potency, µM, most hits filed as inhibitors | AID 720504, 2013 | actives 2.8% (n = 360,000) | Plk1 PBD binding of FITC phosphopeptide, fluorescence polarization | Serine/threonine-protein kinase PLK1 (Homo sapiens), P53350; note: series mostly up to about 57 µM; nearly all actives have a fitted effect of over 65% in size
DT40 TDP1 CPT: qHTS for Inhibitors of human tyrosyl-DNA phosphodiesterase 1 (TDP1): qHTS in cells in presence of CPT | chicken DT40 Tdp1-/-;hTDP1 cells + 20 nM CPT, ATP luminescence, 48 h | Potency, µM (titrated, usually from 46.2 µM), actives largely listed as inhibitors | actives 12% (n = 420,000) | AID 686979, 2013; note: nearly all actives have a fitted effect of over 55% in size
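Chicken DT40 Tdp1-/- cells complemented with human TDP1, 400 cells/well, exposed to compounds plus 20 nM camptothecin for at least 48 h at 37 C; viability read as ATP content by CellTiter-Glo luminescence.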
TDP1 block: qHTS Assay for Inhibitors of Tyrosyl-DNA Phosphodiesterase (TDP1) | Potency, µM (titrated, usually from 130 µM), actives largely listed as inhibitors | Tyrosyl-DNA phosphodiesterase 1 (Homo sapiens), Q9NUW8 | recombinant TDP1, AlphaScreen DNA substrate cleavage | actives 0.28% (n = 350,000); note: nearly all actives have a fitted effect of over 40% in size
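AlphaScreen read-out: signal falls as enzyme removes the 3' tyrosine-FITC from a 5'-biotinylated DNA oligo (15 nM, 5 min, RT). Enzyme was E. coli-made recombinant Tdp1 at 1 nM, exposed to compound for 15 min beforehand; beads 10 ug/ml, 10 min.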
Numbers stand for hits; - = inactive; ? = inconclusive; . = no result shown; ! = not confirmed by another sample; [ ] = dose if it differs, or a comment. Most compounds without a hit are left out; they make up all but 18% or so of the library. Calls come from the whole dose curve; as a rule, active = well fitted curve in the direction sought with a large enough effect; inconclusive = small, poorly fitted or top-dose-only effect, or another doubt; inactive = no such curve, though single readings can be large; an effect the other way counts as inactive or inconclusive.

SMILES	TDP1 cell noCPT	GCN5L2 inh	VDR inhibitor	PLK1 PBD block	DT40 TDP1 CPT	TDP1 block
COC(=O)c1ccccc1NC(=O)COC(=O)CO/N=C(\C)c1ccc2c(c1)OCO2	-	-	-	-	-	-
COc1ccc(CC(N)c2csc(Nc3nc(C)cnc3C)n2)cc1 (stereo not given)	14.6µM	.	.	-	18.4µM	.
CCOC(=O)C1=CN(Cc2ccco2)S(=O)(=O)N(C)C1c1ccc2ccccc2c1 (stereo not given)	?	-	-	-	21µM	-
Cc1cc(NC(=O)COc2coc(CN3CCN(c4ccc(F)cc4)CC3)cc2=O)no1	-	-	-	-	-	-
O=C1NC[C@H](CCCCN2C[C@H](Cc3ccc(O)cc3)N(CC3CCCCC3)C(=O)C2=O)N(CCc2ccc(O)cc2)C1=O	-	.	.	-	-	.
Cc1ccc(C)c(NS(=O)(=O)c2ccc3oc(=O)ccc3c2)c1	?	-	-	-	-	-
CCOc1ccc(NC(=S)NC23CC4CC(CC(C4)C2)C3)cc1	?	-	-	-	?	.
CC(NS(=O)(=O)OCC(Cl)(Cl)Cl)c1ccc(Br)cc1 (stereo not given)	-	-	-	-	-	.
c1coc(-c2nc3n(n2)C2(CCCCC2)[C@@H]2CCCC[C@@H]2N3)c1	?	-	-	.	?	-
Cc1cc(C)c(-n2c(SCCS(=O)(=O)c3ccc(F)cc3)n[nH]c2=O)c(C)c1	23µM	-	-	-	26µM	-
O=C(O)c1cccnc1SC1CC(=O)N(c2ccc(OC(F)F)cc2)C1=O (stereo not given)	15µM	-	-	-	?	.
Cc1ccc(S(=O)(=O)NC(=O)Nc2ccc(N(C)C)cc2)cc1	16µM	-	?	-	21µM	-
CCOc1cc(Br)cc(/C=N/NC(=O)c2cccnc2)c1O	0.37µM	-	-	-	0.46µM	.
Cc1cccc(NC(=O)CSc2nc3c(oc4ccccc43)c(=O)n2-c2ccccc2)c1C	21µM	-	-	.	?	-
Cc1ccc(-c2c3c(=O)n(C)c(=O)n(C)c3cn2Cc2ccccc2)cc1	?	-	-	-	?	-
CC(NC(=O)CSc1ncn[nH]1)c1ccc(Cl)cc1Cl (stereo not given)	-	-	-	-	-	-
Cc1c(-c2ccccc2)nc2c(Cl)cccc2c1C(=O)OCC(=O)c1ccc(F)cc1	5.8µM	-	-	.	?	.
Cc1cc(C(=O)N/N=C/c2cc(Br)cc([N+](=O)[O-])c2O)c2ccccc2n1	?	-	-	-	?	-
COC(=O)C1=C(C)N(Cc2ccccc2)C2=C3C(=O)CCCC3[C@@](O)(C(=O)OC)C(=O)N2C1c1ccccc1 (stereo not given in full)	.	.	.	.	.	-[21 µM]
CC(=O)Nc1ccc(S(=O)(=O)N2CCN(S(=O)(=O)c3c(F)cccc3F)CC2)cc1	.	.	.	.	.	-
CCCSc1nsc(NC(=O)CC)n1	?	-	-	-	-	-
Cc1ccc2oc(=O)c3cc(C(=O)NCCN4CCN(C)CC4)sc3c2c1	?	-	-	-	23µM	-
O=C(OCc1ccccc1)N1CCC2CC1c1cc(-c3cc4ccccc4o3)ccc12 (stereo not given)	?	.	.	-	?	.
COc1cccc(C(C)=NNc2ccc([N+](=O)[O-])cc2[N+](=O)[O-])c1OC	20.6µM	.	.	-	?	.
Cc1ccc2oc(=O)c3cc(C(=O)NCCCN4CCc5ccccc5C4)sc3c2c1	?	-	-	-	18µM	-
SMILES	TDP1 cell noCPT	GCN5L2 inh	VDR inhibitor	PLK1 PBD block	DT40 TDP1 CPT	TDP1 block
C=CCN(c1ccccc1)S(=O)(=O)c1cccc(C(=O)N(CC)CC(=O)Nc2c(F)cccc2F)c1	15µM	-	-	-	23µM	-
COc1ccc(-c2n[nH]c(=S)n2N)c(OC)c1	-	-	-	8.4µM	-	-
CC(=O)N1CCN(C(=O)CC2OC(=O)c3ccccc32)CC1 (stereo not given)	11.6µM	-	?	26.7µM	8.2µM	-
Cc1ccc(NC(=O)c2nc(S(C)(=O)=O)ncc2N(Cc2ccco2)Cc2ccco2)cc1	11.6µM	-	-	.	8.2µM	-
CCOC(=O)C1(C)NC(c2cccs2)C2C(=O)N(c3ccc(C)cc3)C(=O)C21 (stereo not given)	-	-	-	-	-	-
COc1ccc(/C=N/N(CCC(=O)NC(C)(C)C)C2=NS(=O)(=O)c3ccccc32)cc1	21µM	-	-	-	21µM	.
CC(=O)N(Cc1cccnc1)c1nc2c(C)cc(C)cc2s1	?	-	-	.	?	-
COc1ccc(/C=C(\C#N)C(=O)C(C)(C)n2cncn2)cc1	-	-	-	13µM	-	-
O=C(CC1OC(=O)c2ccccc21)Nc1cc(S(=O)(=O)N2CCOCC2)ccc1OCC(F)(F)F (stereo not given)	-	-	-	-	?	.
O=C(NCc1cccs1)c1ccc(CSc2nc3cccnc3n2Cc2ccccc2)cc1	15µM	-	-	.	?	-
Cc1nn(Cc2ccccc2)c(C)c1NC(=O)c1noc2c1CCc1ccccc1-2	?	-	-	-	?	-
COc1cc(Br)cc(/C=C/c2ccc3cccc(O)c3n2)c1O	9.2µM	-	-	-	15µM	.
Cc1ccc(S(=O)(=O)Nc2ccc(-c3ccc(N4CCCCCC4)nn3)cc2)c(C)c1	?	-	-	.	?	-
Cc1cc(C)c(C(=O)CC(=O)c2ccccc2Cl)c(O)c1	10.3µM	-	-	-	16.4µM	.
CCN(CC)S(=O)(=O)c1ccc2c(c1)N(CC(=O)NCCCN1CCN(c3ccccc3F)CC1)C(=O)CO2	?	-	-	.	23µM	-
O=C(COC(=O)Cc1ccc(Cl)cc1)NCc1ccc(Cl)cc1	-	.	.	-	-	.
Cc1ccc2[nH]c(=O)c3cc(C(=O)N(C)C4CCCCC4)sc3c2c1	-	-	-	-	-	-
O=C(Nc1ccccc1N1CCCC1)c1ccc([N+](=O)[O-])o1	?	-	-	-	23µM	-
Cn1nc(CC(=O)Nc2cccc3ncccc23)c2ccccc2c1=O	21µM	-	-	-	13µM	-
COCc1[nH][nH]c(=O)c1/C=N/N1CCOCC1	-	-	-	-	-	-
O=C(Nc1ccc2nc(SCCOc3ccccc3)sc2c1)c1cccs1	21µM	-	-	.	?	-
CSc1nc(C(=O)N2CCc3c([nH]c4ccccc34)C2c2ccccn2)cs1 (stereo not given)	?	?	-	-	-	-
Cc1ccc(-c2nnc(Nc3ccc(C(N)=O)cc3)c3ccccc23)cc1S(=O)(=O)N1CCCCC1	?	-	-	.	?	-[12.3 µM]

Bioassay records (PubChem)
